Results taken from PubChem BioAssay (NCATS).
Records with an inconclusive call do not appear. The source made the active and inactive calls. Unless noted, calls come from the whole dose curve; as a rule, active = well fitted curve in the direction sought with a large enough effect; inconclusive = small, poorly fitted or top-dose-only effect, or another doubt; inactive = no such curve, though single readings can be large; an effect the other way counts as inactive or inconclusive.

Assays:
[1] = qHTS for differential inhibitors of proliferation of Plasmodium falciparum line 7G8 (AID 1815);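 note: parasite growth measured after three days of incubation; plate controls were vehicle wells for no effect and reference inhibitor wells for full effect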
[2] = qHTS for differential inhibitors of proliferation of Plasmodium falciparum line GB4 (AID 1816); conditions: Potency: Plasmodium falciparum GB4 proliferation inhibition;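 note: parasite growth measured after 72 h incubation; 0% = vehicle DMSO and -100% = reference inhibitor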
[3] = qHTS for differential inhibitors of proliferation of Plasmodium falciparum line 3D7 (AID 1876);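 note: parasite growth measured after three days of culture; 0% = vehicle wells and -100% = reference inhibitor wells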
[4] = qHTS for differential inhibitors of proliferation of Plasmodium falciparum line D10 (AID 1877);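 note: parasites grown with compound for 72 h before DNA staining; plate controls were vehicle wells for no effect and reference inhibitor wells for full effect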
[5] = qHTS for differential inhibitors of proliferation of Plasmodium falciparum line Dd2 (AID 1882); conditions: Potency: Plasmodium falciparum Dd2 proliferation inhibition;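 note: series mostly up to about 29 µM; plate controls were DMSO vehicle for no effect and 0.29 µM artemisinin for full effect; nearly all actives have a fitted effect of over 65% in size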
Summary of the method: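 SYBR Green DNA fluorescence (ex 485, em 535 nm) after overnight lysis quantifies parasite growth; compound exposure lasted 72 h at 37 C on infected red cells at 2.5% hematocrit, 0.3% parasitemia (final). Artemisinin 0.29 uM and vehicle wells define normalization.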

[6] = qHTS for differential inhibitors of proliferation of Plasmodium falciparum line W2 (AID 1883); conditions: Potency: Plasmodium falciparum W2 proliferation inhibition;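 note: parasites grown with compound for 72 h before lysis and staining; 0% = vehicle wells and -100% = control inhibitor wells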
[7] = qHTS for differential inhibitors of proliferation of Plasmodium falciparum line HB3 (AID 1886); conditions: Potency: Plasmodium falciparum HB3 proliferation inhibition;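 note: parasites grown with compound for 72 h before SYBR Green readout; plate controls were vehicle for no effect and reference inhibitor for full effect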
[8] = biological target: ATP-dependent DNA helicase Q1 (Homo sapiens) (UniProt P46063); test: qHTS Validation Assay for Inhibitors of RecQ-Like Dna Helicase 1 (RECQ1) (AID 2353);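 note: plate controls were DMSO vehicle for no effect and enzyme-free control for full effect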
Summary of the method: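 RECQ1T1 50 nM; forked duplex (20 bp + 30-nt ss tails) 200 nM, ATP 2 mM final; pH 8.0, 2 mM MgCl2, 2.5 ug/ml poly(dI-dC); 15 min compound preincubation; discontinuous kinetic read over 2 h at RT.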

[9] = Validation screen for small molecules that induce DNA re-replication in MCF 10A normal breast cells (AID 463097); note: 0% is about no effect; nearly all actives have a fitted effect of over 60% in size
Summary of the method: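 DNA re-replication was detected as a rise in nuclei with elevated Hoechst fluorescence after a 48 hr compound exposure of MCF 10A cells at 37 C.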

[10] = Quantitative high throughput screen for delayed death inhibitors of the malarial parasite plastid, 96 hour incubation (AID 488745); note: series mostly up to about 29 µM; % is set by controls: 0 for no effect and ±100 for the full control effect; nearly all actives have a fitted effect of over 70% in size
Summary of the method: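 Decreased firefly luciferase luminescence indicates inhibited growth of reporter-integrated P. falciparum after two generations (96 h, 37 C, 5% CO2). Infected erythrocytes at 0.1% parasitemia, 2% hematocrit, in Albumax-supplemented RPMI 1640.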

[11] = Quantitative high throughput screen for delayed death inhibitors of the malarial parasite plastid, 48 hour incubation (AID 488752); note: % is set by controls: 0 for no effect and ±100 for the full control effect; nearly all actives have a fitted effect of over 65% in size
Summary of the method: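 One-generation (48 h) growth assay: a decrease in luciferase signal from an integrated reporter in P. falciparum-infected red cells (0.1% parasitemia, 2% hematocrit) after compound exposure at 37 C indicates parasite inhibition.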

[12] = biological target: M-phase phosphoprotein 8 (Homo sapiens) (UniProt Q99549); test: qHTS Validation Assay for Inhibitors for MPP8 Chromodomain Interactions with Methylated Histone Tails (AID 488949);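 note: AlphaScreen signal from MPP8 chromodomain bound to biotinylated H3K9me3 peptide; top concentration of the series differs between compounds; % is set by controls: 0 for no effect and ±100 for the full control effect; nearly all actives have a fitted effect of over 55% in size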
Summary of the method: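 Disruption of the preformed MPP8–trimethyl-H3K9 peptide complex (both 50 nM, 30 min, RT) is measured after 30 min compound exposure, using AlphaScreen proximity beads; aurintricarboxylic acid titration serves as plate control.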

[13] = biological target: Transient receptor potential cation channel subfamily V member 1 (Homo sapiens) (UniProt Q8NER1); test: HTS Assay for Compounds that Act as Enhancers of the Vanilloid Receptor 1 (AID 488979); note: 0% is about no effect
Summary of the method: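 Calcium influx kinetics via Fluo-8 (480/520 nm) in TRPV1-expressing cells, 2000/well cultured overnight at 35.5C. Compound-alone read 3 min (agonist phase), followed by EC20 capsaicin challenge for 2 min (enhancer phase).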

[14] = biological target: Thyrotropin receptor (Homo sapiens) (UniProt P16473); test: qHTS Assay for Antagonists of the Thyroid Stimulating Hormone Receptor (AID 488980); note: series mostly up to about 58 µM; 0% is about no effect
Summary of the method: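 Cells expressing human TSHR (HEK293) are dispensed in HBSS/HEPES containing 70 uM RO 20-1724, compound is added, then TSH at EC80 (4 nM final). Antibody in lysis buffer follows, 30 minutes at room temperature before HTRF detection.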

[15] = biological target: Thyrotropin-releasing hormone receptor (Homo sapiens) (UniProt P34981); test: qHTS for Small Molecule Agonists and Allosteric Enhancers of Human TRH Receptor: Validation Screen for Agonists (AID 493127;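 active = calcium activation more than 3 SD above the typical response in the agonist read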;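 note: intracellular calcium rise by fluo-8 fluorescence before TRH EC20 addition; 0% is about no effect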); conditions: TRH receptor agonist cell assay; at 2 µM; stronger effect = higher value
Summary of the method: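 Compound-evoked intracellular calcium release in fluo-8-loaded TRHR cells, read kinetically on FDSS (Ex 480/Em 530, 1 s/cycle) after 23 nL pintool transfer. Agonist phase preceded 10 nM TRH EC20 addition.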

[16] = biological target: Galactokinase (Homo sapiens) (UniProt P51570); test: qHTS Validation Assay for Inhibitors of Human Galactokinase (GALK) (AID 493189); note: 0% is about no effect
Summary of the method: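 Compounds were pin-transferred into ATP buffer, then GALK-galactose mix was added (final 5 nM enzyme, 100 uM galactose, 35 uM ATP). After 1 h at room temperature, remaining ATP was measured luminescently.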

[17] = Validation screen for small molecules that induce DNA re-replication in SW480 colon adenocarcinoma cells (AID 504364); note: 0% is about no effect
Summary of the method: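 Image-based DNA content read-out: Hoechst stain 40 min, total nuclear fluorescence intensity (ex 405 nm, em 500-530 nm) after 48 h compound exposure of 250 SW480 cells/well at 37 C, 5% CO2, versus DMSO vehicle.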

[18] = biological target: Voltage-gated inwardly rectifying potassium channel KCNH2 (Homo sapiens) (UniProt Q12809); test: qHTS Assay for Small Molecule Inhibitors of the Human hERG Channel Activity (AID 588834);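 note: U2OS cells transduced with hERG by BacMam; top concentration of the series differs between compounds; % is set by controls: 0 for no effect and ±100 for the full control effect; lower thallium flux fluorescence means stronger hERG block; nearly all actives have a fitted effect of over 50% in size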
Summary of the method: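 Cells were infected with hERG-BacMam virus for 4 hrs at room temperature, grown overnight, then seeded at 2000/well. After dye loading and roughly 10 min compound treatment, thallium influx was triggered and fluorescence recorded.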

[19] = tested on: Zika virus NS2B-NS3 protease; test: Primary screen GU AMC qHTS for Zika virus inhibitors (AID 1347154);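 note: 0% = no-inhibitor control and -100% = no-enzyme control; nearly all actives have a fitted effect of over 70% in size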
Summary of the method: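 Fluorogenic AMC-substrate cleavage by noncovalent NS2B-NS3 protease complex (25 nM, pH 8.0 Tris buffer with Tween 20) followed for 15 minutes at room temperature (~20% conversion). Percent inhibition from ex340/em450 signal change, fitted by 4-parameter Hill equation.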

[20] = Primary qHTS for small molecule stabilizers of the endoplasmic reticulum resident proteome: Secreted ER Calcium Modulated Protein (SERCaMP) assay (AID 1508630); note: % is set by controls: 0 for no effect and ±100 for the full control effect
Summary of the method: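 The SH-SY5Y reporter protocol was run at 3 concentrations up to 38.3 uM (primary) or 11 concentrations (follow-up): 16 h compound, 100 nM thapsigargin for 4 h, then extracellular luciferase luminescence.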

Sequence of Thyrotropin receptor (Homo sapiens) (P16473 whole entry, looked up): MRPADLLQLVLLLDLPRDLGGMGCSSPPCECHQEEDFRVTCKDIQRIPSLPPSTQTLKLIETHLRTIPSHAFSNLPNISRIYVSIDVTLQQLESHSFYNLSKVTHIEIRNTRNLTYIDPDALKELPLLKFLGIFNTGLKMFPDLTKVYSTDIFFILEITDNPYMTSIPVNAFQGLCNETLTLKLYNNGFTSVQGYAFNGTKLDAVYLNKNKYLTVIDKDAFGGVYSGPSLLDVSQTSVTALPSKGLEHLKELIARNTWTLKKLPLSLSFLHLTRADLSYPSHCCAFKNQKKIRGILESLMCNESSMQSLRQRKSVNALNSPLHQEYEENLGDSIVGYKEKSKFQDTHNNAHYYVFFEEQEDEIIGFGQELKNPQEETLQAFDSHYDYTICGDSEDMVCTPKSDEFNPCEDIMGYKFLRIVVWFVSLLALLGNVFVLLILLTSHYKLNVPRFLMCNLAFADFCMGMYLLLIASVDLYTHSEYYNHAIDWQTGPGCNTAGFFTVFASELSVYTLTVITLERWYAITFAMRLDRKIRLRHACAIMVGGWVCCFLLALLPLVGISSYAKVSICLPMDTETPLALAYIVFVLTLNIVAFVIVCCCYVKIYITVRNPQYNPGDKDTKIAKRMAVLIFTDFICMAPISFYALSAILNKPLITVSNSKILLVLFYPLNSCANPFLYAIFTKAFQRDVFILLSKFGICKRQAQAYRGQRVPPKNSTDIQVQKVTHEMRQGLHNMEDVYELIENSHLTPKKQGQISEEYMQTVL
Sequence of Galactokinase (Homo sapiens) (P51570 whole entry, looked up): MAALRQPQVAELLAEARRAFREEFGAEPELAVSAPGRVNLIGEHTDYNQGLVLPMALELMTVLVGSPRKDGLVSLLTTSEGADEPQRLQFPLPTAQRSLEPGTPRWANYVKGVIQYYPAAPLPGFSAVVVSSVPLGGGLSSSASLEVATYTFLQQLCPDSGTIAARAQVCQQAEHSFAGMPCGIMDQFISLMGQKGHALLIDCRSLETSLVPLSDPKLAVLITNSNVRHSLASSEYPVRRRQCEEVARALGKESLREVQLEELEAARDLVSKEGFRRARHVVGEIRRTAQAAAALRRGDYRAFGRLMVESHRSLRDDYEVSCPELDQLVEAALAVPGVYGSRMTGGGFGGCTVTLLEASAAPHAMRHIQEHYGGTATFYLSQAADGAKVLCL
Sequence of Thyrotropin-releasing hormone receptor (Homo sapiens) (P34981 whole entry, looked up): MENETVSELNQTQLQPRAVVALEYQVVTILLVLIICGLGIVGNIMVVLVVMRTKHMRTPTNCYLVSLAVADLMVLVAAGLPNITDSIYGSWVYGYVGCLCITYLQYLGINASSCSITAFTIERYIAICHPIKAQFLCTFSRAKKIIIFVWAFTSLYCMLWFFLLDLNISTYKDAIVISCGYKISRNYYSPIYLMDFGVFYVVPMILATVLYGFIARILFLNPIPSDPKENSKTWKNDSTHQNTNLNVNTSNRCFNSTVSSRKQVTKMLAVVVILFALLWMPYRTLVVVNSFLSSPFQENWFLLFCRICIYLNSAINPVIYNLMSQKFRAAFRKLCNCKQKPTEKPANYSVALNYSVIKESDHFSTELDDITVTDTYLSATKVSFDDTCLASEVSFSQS
Sequence of M-phase phosphoprotein 8 (Homo sapiens) (Q99549 whole entry, looked up): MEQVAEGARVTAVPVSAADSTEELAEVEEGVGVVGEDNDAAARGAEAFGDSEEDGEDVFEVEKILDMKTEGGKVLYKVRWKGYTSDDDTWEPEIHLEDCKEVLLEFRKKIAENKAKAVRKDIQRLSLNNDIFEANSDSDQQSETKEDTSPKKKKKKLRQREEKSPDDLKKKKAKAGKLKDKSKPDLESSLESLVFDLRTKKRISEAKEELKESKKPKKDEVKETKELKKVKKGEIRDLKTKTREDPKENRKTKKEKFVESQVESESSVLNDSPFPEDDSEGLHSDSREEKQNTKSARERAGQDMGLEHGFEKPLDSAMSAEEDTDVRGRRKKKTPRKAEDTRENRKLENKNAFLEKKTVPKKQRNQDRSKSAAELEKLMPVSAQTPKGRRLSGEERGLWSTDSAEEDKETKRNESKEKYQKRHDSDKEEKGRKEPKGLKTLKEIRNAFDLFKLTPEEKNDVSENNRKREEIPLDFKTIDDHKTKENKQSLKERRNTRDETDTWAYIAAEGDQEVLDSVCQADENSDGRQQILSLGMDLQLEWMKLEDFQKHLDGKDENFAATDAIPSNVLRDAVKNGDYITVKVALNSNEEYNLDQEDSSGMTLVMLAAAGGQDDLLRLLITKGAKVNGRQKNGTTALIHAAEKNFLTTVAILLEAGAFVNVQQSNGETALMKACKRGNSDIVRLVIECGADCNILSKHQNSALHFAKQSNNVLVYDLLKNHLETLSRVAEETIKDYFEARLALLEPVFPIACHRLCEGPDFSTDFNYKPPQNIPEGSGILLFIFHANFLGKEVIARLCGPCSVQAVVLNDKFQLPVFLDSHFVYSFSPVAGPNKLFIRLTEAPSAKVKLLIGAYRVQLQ
Sequence of Transient receptor potential cation channel subfamily V member 1 (Homo sapiens) (Q8NER1 whole entry, looked up): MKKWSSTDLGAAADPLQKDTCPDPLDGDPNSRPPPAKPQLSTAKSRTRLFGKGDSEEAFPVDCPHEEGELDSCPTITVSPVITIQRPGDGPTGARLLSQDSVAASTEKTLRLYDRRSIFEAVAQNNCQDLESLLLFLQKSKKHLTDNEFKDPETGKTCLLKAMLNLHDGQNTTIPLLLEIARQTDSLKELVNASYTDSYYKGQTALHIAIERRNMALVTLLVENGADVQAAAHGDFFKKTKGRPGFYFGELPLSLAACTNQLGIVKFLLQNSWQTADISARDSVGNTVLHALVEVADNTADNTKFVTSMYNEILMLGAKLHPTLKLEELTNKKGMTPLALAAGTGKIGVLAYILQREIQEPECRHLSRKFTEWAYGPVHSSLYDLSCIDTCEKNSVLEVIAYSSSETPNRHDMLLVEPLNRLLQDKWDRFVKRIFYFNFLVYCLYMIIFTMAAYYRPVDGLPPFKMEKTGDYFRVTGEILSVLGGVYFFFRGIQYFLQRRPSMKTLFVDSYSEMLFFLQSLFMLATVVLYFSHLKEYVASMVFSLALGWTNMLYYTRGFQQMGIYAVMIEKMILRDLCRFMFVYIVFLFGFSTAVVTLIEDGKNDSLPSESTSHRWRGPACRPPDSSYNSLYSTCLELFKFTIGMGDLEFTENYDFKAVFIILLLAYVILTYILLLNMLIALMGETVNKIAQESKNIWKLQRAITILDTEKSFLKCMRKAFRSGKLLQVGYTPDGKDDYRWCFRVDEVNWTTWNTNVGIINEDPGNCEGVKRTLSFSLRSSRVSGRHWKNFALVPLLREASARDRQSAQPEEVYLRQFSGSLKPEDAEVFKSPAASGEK
Sequence of Voltage-gated inwardly rectifying potassium channel KCNH2 (Homo sapiens) (Q12809 whole entry, looked up): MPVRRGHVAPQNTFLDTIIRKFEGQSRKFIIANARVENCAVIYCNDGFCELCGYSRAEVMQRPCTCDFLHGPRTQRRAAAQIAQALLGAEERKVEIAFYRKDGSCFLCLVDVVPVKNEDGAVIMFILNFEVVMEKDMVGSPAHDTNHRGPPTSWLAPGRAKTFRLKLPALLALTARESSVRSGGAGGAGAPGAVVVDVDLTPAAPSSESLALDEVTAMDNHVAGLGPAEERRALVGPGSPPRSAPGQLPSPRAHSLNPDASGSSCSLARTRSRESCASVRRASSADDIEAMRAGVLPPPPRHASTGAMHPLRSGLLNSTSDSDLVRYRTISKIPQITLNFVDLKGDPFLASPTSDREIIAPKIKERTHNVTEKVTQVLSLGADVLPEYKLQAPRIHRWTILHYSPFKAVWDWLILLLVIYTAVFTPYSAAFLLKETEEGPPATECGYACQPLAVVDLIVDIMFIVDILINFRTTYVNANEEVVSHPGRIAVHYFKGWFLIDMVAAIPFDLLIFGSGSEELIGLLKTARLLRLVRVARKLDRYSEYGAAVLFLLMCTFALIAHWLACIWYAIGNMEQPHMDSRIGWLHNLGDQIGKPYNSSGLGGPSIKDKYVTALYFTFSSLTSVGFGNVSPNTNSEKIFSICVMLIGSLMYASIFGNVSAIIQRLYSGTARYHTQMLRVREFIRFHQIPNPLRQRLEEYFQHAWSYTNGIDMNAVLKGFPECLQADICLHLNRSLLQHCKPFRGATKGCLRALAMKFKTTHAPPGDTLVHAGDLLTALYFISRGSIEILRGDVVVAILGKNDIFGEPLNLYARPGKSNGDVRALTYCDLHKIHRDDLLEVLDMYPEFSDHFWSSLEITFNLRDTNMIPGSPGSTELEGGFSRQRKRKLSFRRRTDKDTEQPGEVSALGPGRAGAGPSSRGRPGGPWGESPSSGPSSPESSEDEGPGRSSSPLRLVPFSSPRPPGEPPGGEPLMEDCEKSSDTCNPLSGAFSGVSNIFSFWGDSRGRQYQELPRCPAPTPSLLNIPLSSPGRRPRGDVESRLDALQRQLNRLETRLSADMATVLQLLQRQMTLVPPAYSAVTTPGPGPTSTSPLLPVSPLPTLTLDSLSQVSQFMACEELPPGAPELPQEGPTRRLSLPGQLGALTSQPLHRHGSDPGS
Sequence of ATP-dependent DNA helicase Q1 (Homo sapiens) (P46063 whole entry, looked up): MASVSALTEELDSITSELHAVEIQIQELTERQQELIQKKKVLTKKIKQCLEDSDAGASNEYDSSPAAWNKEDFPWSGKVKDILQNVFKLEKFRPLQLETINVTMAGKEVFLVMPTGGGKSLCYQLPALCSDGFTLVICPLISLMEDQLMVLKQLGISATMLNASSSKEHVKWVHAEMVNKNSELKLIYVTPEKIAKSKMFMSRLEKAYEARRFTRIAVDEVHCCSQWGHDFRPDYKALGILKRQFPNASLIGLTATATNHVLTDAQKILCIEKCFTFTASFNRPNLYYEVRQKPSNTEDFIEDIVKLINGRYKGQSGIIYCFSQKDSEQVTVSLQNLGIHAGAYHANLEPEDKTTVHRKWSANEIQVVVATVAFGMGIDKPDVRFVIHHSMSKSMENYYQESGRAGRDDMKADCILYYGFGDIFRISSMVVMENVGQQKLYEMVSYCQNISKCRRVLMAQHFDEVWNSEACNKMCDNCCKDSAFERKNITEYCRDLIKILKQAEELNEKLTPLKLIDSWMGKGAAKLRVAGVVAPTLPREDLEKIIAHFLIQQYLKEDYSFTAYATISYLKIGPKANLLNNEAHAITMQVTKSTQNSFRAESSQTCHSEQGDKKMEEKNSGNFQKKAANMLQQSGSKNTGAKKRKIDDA

CCCn1c(=O)c2[nH]c(-c3ccc(OCC(=O)Nc4ccc(C#N)cc4)cc3)nc2n(CCC)c1=O
inactive: Potency [1] | Potency [2] | Potency [3] | Potency [4] | Potency [5] | Potency [6] | Potency [7] | Potency [8] | Potency [9] | Potency [10] | Potency [11] | Potency [12] | outcome [13] | outcome [14] | activation [15] 0.938% | outcome [16] | outcome [17] | Potency [18] | Potency [19] | Potency [20]
